Assays:
Test in all cases: PBM binding z-score (relative to random genomic background probes); higher = stronger binding; sequences stand for … in GC…GCGATTGACAGCGTAGAATGAAGG
[1] = tested on: RARb homodimer (NR concentration 270 nM)
Outline: (§1)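 The probes on custom Agilent 4×180K protein-binding microarrays were double-stranded, with 34-nt variable regions bearing direct-repeat seeds, single-nucleotide variants, half-site ablations and random human genomic background sequences. Incubation lasted 1 h with ligand-free nuclear receptor dimers in PBS pH 7.4, 2% milk, 0.02% Triton X-100, 1 mM DTT, 0.2 mg/mL BSA and 0.4 mg/ml salmon testes DNA. Antibodies against each partner (one per run) detected bound dimers, and fluorescence scans were regression-normalized. Binding z-scores take the random background probes as reference.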

[2] = tested on: RARg:RXRa (NR concentration 270 nM, RXRa partner concentration 90 nM)
Outline: as §1

[3] = tested on: RARg homodimer (NR concentration 270 nM)
Outline: as §1

[4] = tested on: RXRa DBDmut IVT, anti-RXR (DBD mutation: RXRa K156A/R161A, NR concentration 90 nM)
Outline: as §1

[5] = tested on: RXRa homodimer (NR concentration 180 nM)
Outline: as §1

[6] = tested on: THRa:RXRa (NR concentration 90 nM, RXRa partner concentration 90 nM)
Outline: as §1

[7] = tested on: THRa homodimer (NR concentration 90 nM)
Outline: as §1

[8] = tested on: VDR homodimer (NR concentration 270 nM)
Outline: as §1

[9] = tested on: VDR:RXRa (NR concentration 270 nM, RXRa partner concentration 90 nM)
Outline: as §1

Sequence	PBM binding z-score [1]	PBM binding z-score [2]	PBM binding z-score [3]	PBM binding z-score [4]	PBM binding z-score [5]	PBM binding z-score [6]	PBM binding z-score [7]	PBM binding z-score [8]	PBM binding z-score [9]
TAGCCTAGGTCAGATCTGGCCAGTATACGCTATA	1.82	2.73	3.49	-0.24	1.3	2.57	-0.423	-0.751	
TCTAGTTGGTCAAAGGTCACCCACTCGAAATGCG	5.15	7.19	6.47	1.86	8.17	3.7	1.8	2.58	5.09
AGAATGAGGTTATACGTAGATGAGGGAAGAAAGT	0.964	1.74	1.17	1.8	2.24	2.26	0.843	0.924	1.53
GCATATAGGTAATACAAGGTGTAAGTCCGATTGT	-0.384	-0.0828	0.241	0.314	0.0841	1.3	-0.232	-0.121	-0.12
GCAGATAGGTGAAACGCAGGTAACTCAGGGTGGC	0.000492	0.873	0.288	-0.635	0.592	1.32	-0.559	-0.593	-0.534
CCTTACGGGTCAAGGCTATAGCACGGGTGGTACG	2.91	4.66	4.36	0.343	5.14	2.39	-0.0277	0.575	2.77
GGAACGAGGGCATTCGAGTTGAGAGCATGGCGAT	0.91	1.14	1.31	2.99	1.05	3.58	-0.815	2.68	3.07
ATATGTAGTTTAGCTGGGGTCATTCAGACTAGGC	3.66	3.73	2.48	2.23	5.23	4.49	3.19	5.03	5.22
TCTATTAGTTGAAGGGGAACCGACGAGTCCGTTT	0.0488	0.44	0.17	2.05	0.673	0.226	0.565	1.61	1.13
TCTTGTAGATCAACAGGAGGTTAAGAATGATCGA	0.596	1.13	0.374	0.333	0.964	0.774	-0.347	0.202	0.56
GCTCGGAGGACAAGATCAGAGCTTTGTCCGTAGA	-0.303	-0.459	0.204	-0.708	-0.639	0.191	-0.651	-0.587	-0.806
CGAACTAGGTCATCCAGGCCAGTGAATACATTGA	3.18	4	4.59	2.18	2.85	3.23	1.19	1.33	3.97
TCATATAGGTTATACAGGTGAAAGTCGGCATCTA	1.48	1.73	1.29	2.09	2.2	1.92	0.477	0.534	2.48
CCGACTGGGGCAAGGTTACCAGAACGCACAGCCA	1.39	1.01	1.27	-0.418	1.07	1.06	-0.142	-0.475	0.0138
TCTTGTAGATCCACAGGAGGTTAAGAAAGATCGA	0.545	0.509	0.319	0.48	0.994	0.962	0.0268	-0.139	0.74
TAGCCCAGGTCAGATCGGGCCAGTATACGCTATA	2.03	2.82	3.39	-0.536	1.77	4.22	0.917	-0.0558	0.983
CCGAGTAGGTGATGGGGCATTCAGGCAACGGTGA	0.69	0.024	-0.0731	-0.961	0.074	0.211	-0.0233	-0.306	-0.461
AGTCAAAGTTCAGGAAGAGGTAACGTAAAGCACG	3.02	5.33	4.81	2.79	2.93	2.91	0.341	1.81	2.96
ATCGCAAGGTCGAGGTGAGTATAGAGAAAGGGAA	1.76	2.55	2.56	0.563	2.35	2.62	0.694	0.322	1.43
GCGACTGGGGCAAAGCAGTTTACCATAAGGTTGG	0.187	0.073	0.187	0.0079	-0.0226	0.718	-0.284	-0.185	0.278
CGTCCAAGGTCAAAGGCCAGTGAAGAGATGACGG	4.03	6.17	6.72	3.33	6.48	3.82	1.82	3.32	
TCATATAGGTAAAGGTCAAAGTCGAACGATATGA	4.51	6.35	5.87	1.9	7.64	3.68	0.708	2.32	4.77
ATCTCTAGGTAAAAGTTCATTGAATCCCGAGGAT	2.65	2.61	2.06	1.89	2.82	1.87	0.281	3.33	2.82
TCGAGTAGGTTAGTCGGGGCATTCGGCCAACATA	0.848	-0.0623	0.0417	-0.081	-0.218	0.974	-0.521	0.124	2.15
CCAGACAGGTGAGGAGGTAACTCAGCCTCGATTA	0.852	0.397	0.304	-0.0213	0.216	0.684	0.59	0.177	0.00298
TGTCAAATTTCAAAGGTAACGTAAGTATCCACAC	0.519	0.768	0.628	-0.231	0.652	1.27	-0.123	-0.127	0.605
